Assay results published in PubChem BioAssay (NCI).
Values joined by “and” are separate entries in the source; they are usually repeats but may differ in a detail not shown here. Identical values can stand only once. This is part of a sample that, as a whole, favours compounds with a hit. Of some 83,000 tested, about 20% had one in any assay.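 A percent growth of 40 corresponds to 60% growth inhibition; 0 means no net growth; -100 means all cells died. Active threshold: below 10.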 Active and inactive are the calls of the source.

Assays:
Test in all cases: NCI-60 one-dose screen, 48 h (100 = growth as untreated, 0 = no growth, -100 = all killed)
[1] = system: HCT-15 colon
[2] = system: SNB-19 CNS
[3] = system: U251 CNS
[4] = system: PC-3 prostate
[5] = system: SK-MEL-5 melanoma
[6] = system: UACC-62 melanoma
[7] = system: LOX IMVI melanoma
[8] = system: SK-MEL-28 melanoma
[9] = system: HT29 colon; conditions: 10 µM unless noted
[10] = system: SNB-75 CNS; conditions: 10 µM unless noted

Measured: growth

S=c1nc[nH]c2nc[nH]c12
inactive: [1]; 10 µM 39.1% | [1]; 50 µM 15.6% | [2]; 10 µM 96.3% | [2]; 50 µM 91.6% | [3]; 10 µM 51.5% | [3]; 50 µM 36.8% | [4]; 10 µM 53.5% | [4]; 50 µM 43.2% | [5]; 10 µM 61.8% | [5]; 50 µM 12.8% | [6]; 10 µM 15.8% | [6]; 50 µM 19.8% | [8]; 10 µM 114% | [8]; 50 µM 75.6%
active: [7]; 10 µM 9.56% | [7]; 50 µM 6.96%
15.6% (inactive) and 1.72% (active): [6]; 750 µM

COc1ccc(CCO)cc1
inactive: [1]; 10 µM unless noted 102% | [9] 94.3% | [10] 101% | [2]; 10 µM unless noted 100% | [3]; 10 µM unless noted 95.5% | [4]; 10 µM unless noted 91.9% | [5]; 10 µM unless noted 100% | [6]; 10 µM unless noted 98.5% | [7]; 10 µM unless noted 99.5% | [8]; 10 µM unless noted 111%

Nc1ccc(Cl)c(S(=O)(=O)O)c1
inactive: [1]; 10 µM unless noted 101% | [9] 105% | [10] 93.3% | [2]; 10 µM unless noted 94.4% | [3]; 10 µM unless noted 99.8% | [4]; 10 µM unless noted 108% | [5]; 10 µM unless noted 101% | [6]; 10 µM unless noted 102% | [7]; 10 µM unless noted 97.5% | [8]; 10 µM unless noted 106%

CC1=CC(=O)c2cccc(NC3=NCCO3)c21
inactive: [1]; 10 µM unless noted 102% | [9] 101% | [10] 84.6% | [2]; 10 µM unless noted 104% | [3]; 10 µM unless noted 99.5% | [4]; 10 µM unless noted 89.1% | [5]; 10 µM unless noted 98.2% | [6]; 10 µM unless noted 87.8% | [7]; 10 µM unless noted 98.4% | [8]; 10 µM unless noted 108%

Cc1c(Cl)cc(Cl)c(N)c1Cl
inactive: [1]; 10 µM unless noted 104% | [9] 108% | [10] 91.2% | [2]; 10 µM unless noted 109% | [3]; 10 µM unless noted 99.4% | [4]; 10 µM unless noted 92.2% | [5]; 10 µM unless noted 106% | [6]; 10 µM unless noted 105% | [7]; 10 µM unless noted 99% | [8]; 10 µM unless noted 110%

C#CCOC(=O)C(N)CS (stereo not drawn)
inactive: [1]; 10 µM unless noted 100% | [9] 110% | [10] 81.9% | [2]; 10 µM unless noted 99.7% | [3]; 10 µM unless noted 101% | [4]; 10 µM unless noted 90.5% | [5]; 10 µM unless noted 104% | [6]; 10 µM 88.5% | [6]; 100 µM 87.6% and 90.2% | [7]; 10 µM unless noted 101% | [8]; 10 µM unless noted 94.9%

COc1ccc2oc3c(ccc[n+]3C)c(=O)c2c1
inactive: [1]; 10 µM unless noted 100% | [9] 96.6% | [10] 100% | [2]; 10 µM unless noted 97.9% | [3]; 10 µM unless noted 93.6% | [4]; 10 µM unless noted 93.1% | [5]; 10 µM unless noted 99.4% | [6]; 10 µM unless noted 92.6% | [7]; 10 µM unless noted 99.9% | [8]; 10 µM unless noted 103%

C/C=C/C(=O)OCCCCCCCCCCCC
inactive: [1]; 10 µM unless noted 123% | [9] 92.6% | [10] 101% | [2]; 10 µM unless noted 85.2% | [3]; 10 µM unless noted 98.6% | [4]; 10 µM unless noted 101% | [5]; 10 µM unless noted 97.7% | [6]; 10 µM unless noted 91.6% | [7]; 10 µM unless noted 106% | [8]; 10 µM unless noted 114%

Nc1c(S(=O)(=O)O)cc(Br)c2c1C(=O)c1ccccc1C2=O
inactive: [1]; 10 µM unless noted 107% and 114% | [9] 100% and 108% | [10] 86.7% and 90.7% | [2]; 10 µM unless noted 111% and 107% | [3]; 10 µM unless noted 102% and 105% | [4]; 10 µM unless noted 92% and 84.9% | [5]; 10 µM unless noted 99.6% and 90.8% | [6]; 10 µM unless noted 108% and 104% | [7]; 10 µM unless noted 102% and 103% | [8]; 10 µM unless noted 109% and 113%

C=CCN1C(=O)c2ccccc2C1=O
inactive: [1]; 10 µM unless noted 109% | [9] 122% | [10] 95.9% | [2]; 10 µM unless noted 98.1% | [3]; 10 µM unless noted 101% | [4]; 10 µM unless noted 96.6% | [5]; 10 µM unless noted 101% | [6]; 10 µM unless noted 90.8% | [7]; 10 µM unless noted 94.7% | [8]; 10 µM unless noted 108%
